# How the values were obtained:
# Assay in all cases: DAPPL (digital affinity profiling via proximity ligation, sequencing); 10 mM Tris-HCl pH 7.5, 50 mM NaCl, 1 mM DTT, 4% glycerol, room temperature, 30 min; GST-TFs on glutathione beads, 16-mer random dsDNA library, 0.1% formaldehyde crosslink after washing; high values mean tight binding
# FLI1 = target: T1, FLI1 (Homo sapiens, UniProt Q01543 1-452); details: protein: recombinant; tags: N-terminal GST; dsDNA, one strand shown
# T1 sequence: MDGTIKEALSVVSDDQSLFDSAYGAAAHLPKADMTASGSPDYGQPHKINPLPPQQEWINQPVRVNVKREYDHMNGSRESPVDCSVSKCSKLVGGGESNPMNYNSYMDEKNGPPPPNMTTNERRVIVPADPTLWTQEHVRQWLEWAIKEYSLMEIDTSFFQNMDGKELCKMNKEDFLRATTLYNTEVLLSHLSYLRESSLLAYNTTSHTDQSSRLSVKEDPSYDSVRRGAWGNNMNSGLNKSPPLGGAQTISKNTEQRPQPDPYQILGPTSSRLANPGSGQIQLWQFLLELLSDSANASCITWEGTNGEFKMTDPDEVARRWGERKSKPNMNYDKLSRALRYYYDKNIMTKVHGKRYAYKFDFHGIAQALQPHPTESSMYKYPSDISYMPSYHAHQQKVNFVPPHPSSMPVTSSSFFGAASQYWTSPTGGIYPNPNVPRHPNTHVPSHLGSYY
# In short: (§1)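 Binding signal is given per hexamer as its read frequency for a factor divided by its frequency in the tag-only sample. GST-fused human transcription factors were expressed in yeast, captured on glutathione beads, barcoded with DNA and pooled with that sample, then incubated with 200 nmole of a 16-mer random double-stranded DNA library in Tris/NaCl/DTT/glycerol buffer for 30 min at room temperature. The pools were then washed, crosslinked, proximity-ligated, amplified by PCR and sequenced on an Illumina NextSeq500.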
# ELK1 = target: T2, ELK1 (Homo sapiens, UniProt P19419 1-428); details: protein: recombinant; tags: N-terminal GST; dsDNA, one strand shown
# T2 sequence: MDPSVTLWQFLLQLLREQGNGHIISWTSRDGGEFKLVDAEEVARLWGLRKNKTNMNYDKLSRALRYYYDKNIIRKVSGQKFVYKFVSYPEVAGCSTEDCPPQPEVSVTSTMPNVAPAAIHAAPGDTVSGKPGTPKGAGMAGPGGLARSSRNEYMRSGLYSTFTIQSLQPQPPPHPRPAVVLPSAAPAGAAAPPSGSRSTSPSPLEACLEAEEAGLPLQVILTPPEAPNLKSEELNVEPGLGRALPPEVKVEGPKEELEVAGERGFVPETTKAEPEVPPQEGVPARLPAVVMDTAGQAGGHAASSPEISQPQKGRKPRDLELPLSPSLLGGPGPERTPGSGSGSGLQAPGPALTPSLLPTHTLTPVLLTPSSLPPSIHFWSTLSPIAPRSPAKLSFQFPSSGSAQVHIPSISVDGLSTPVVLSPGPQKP
# In short: as §1
# GABPA = target: T3, GABPA (Homo sapiens, UniProt Q06546 1-454); details: protein: recombinant; tags: N-terminal GST; dsDNA, one strand shown
# T3 sequence: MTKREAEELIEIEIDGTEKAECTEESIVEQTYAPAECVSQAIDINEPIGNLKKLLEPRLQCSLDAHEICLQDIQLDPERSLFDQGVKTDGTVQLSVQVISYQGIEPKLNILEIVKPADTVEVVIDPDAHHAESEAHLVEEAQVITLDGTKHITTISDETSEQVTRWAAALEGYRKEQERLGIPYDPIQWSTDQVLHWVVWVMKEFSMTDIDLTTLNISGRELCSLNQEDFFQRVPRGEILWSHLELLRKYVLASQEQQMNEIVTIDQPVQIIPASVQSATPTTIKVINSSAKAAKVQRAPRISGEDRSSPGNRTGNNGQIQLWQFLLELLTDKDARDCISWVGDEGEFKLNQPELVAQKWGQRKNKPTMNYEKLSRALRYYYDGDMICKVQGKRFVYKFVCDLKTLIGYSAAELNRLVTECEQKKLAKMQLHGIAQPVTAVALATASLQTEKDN
# In short: as §1
# ERG = target: T4, ERG (Homo sapiens, UniProt P11308 1-479); details: protein: recombinant; tags: N-terminal GST; dsDNA, one strand shown
# T4 sequence: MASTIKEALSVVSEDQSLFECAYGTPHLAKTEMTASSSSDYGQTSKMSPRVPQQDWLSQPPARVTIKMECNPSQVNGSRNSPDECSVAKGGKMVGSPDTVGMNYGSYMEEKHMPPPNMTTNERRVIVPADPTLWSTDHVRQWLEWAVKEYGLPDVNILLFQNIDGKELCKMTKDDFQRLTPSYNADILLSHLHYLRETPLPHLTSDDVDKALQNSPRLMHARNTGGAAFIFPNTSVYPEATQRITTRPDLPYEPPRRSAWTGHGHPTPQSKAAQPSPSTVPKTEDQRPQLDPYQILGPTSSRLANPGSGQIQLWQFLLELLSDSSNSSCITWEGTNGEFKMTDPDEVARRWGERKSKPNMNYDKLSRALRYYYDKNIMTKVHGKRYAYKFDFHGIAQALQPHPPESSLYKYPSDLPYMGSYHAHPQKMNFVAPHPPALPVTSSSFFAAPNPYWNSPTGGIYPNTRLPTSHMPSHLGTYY
# In short: as §1
# ELF1 = ELF1 (Homo sapiens, UniProt P32519 1-619); details: protein: recombinant; tags: N-terminal GST; dsDNA, one strand shown
# Sequence of ELF1 (P32519 whole entry): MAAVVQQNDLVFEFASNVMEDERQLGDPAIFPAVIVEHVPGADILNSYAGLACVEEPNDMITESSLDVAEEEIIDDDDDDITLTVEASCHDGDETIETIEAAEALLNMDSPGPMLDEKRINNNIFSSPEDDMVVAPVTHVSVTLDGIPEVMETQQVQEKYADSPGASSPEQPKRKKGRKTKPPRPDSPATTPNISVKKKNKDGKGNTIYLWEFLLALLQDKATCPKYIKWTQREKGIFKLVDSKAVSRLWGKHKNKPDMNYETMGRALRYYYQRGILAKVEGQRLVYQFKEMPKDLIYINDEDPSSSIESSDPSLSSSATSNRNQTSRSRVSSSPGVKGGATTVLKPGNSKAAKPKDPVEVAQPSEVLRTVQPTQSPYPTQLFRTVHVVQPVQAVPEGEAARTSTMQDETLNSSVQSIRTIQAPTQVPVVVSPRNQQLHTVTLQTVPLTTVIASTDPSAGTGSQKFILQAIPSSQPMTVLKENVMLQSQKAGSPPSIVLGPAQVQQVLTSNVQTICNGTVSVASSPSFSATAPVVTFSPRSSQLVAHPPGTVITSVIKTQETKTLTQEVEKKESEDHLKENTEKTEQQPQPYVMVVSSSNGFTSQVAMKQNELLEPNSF
# In short: as §1
# EHF = target: T5, EHF (Homo sapiens, UniProt Q9NZC4 1-300); details: protein: recombinant; tags: N-terminal GST; dsDNA, one strand shown
# T5 sequence: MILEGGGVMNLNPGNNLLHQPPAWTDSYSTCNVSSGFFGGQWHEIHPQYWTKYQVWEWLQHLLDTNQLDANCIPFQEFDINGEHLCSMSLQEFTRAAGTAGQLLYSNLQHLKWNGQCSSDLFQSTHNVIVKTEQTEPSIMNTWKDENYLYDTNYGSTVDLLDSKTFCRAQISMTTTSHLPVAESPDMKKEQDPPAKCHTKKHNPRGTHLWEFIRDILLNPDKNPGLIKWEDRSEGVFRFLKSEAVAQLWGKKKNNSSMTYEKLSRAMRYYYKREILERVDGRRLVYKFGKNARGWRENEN
# In short: as §1
# SPI1 = SPI1 (Homo sapiens, UniProt P17947 1-270); details: protein: recombinant; tags: N-terminal GST; dsDNA, one strand shown
# In short: as §1
# SPIB = SPIB (Homo sapiens, UniProt Q01892 1-262); details: protein: recombinant; tags: N-terminal GST; dsDNA, one strand shown
# Sequence of SPIB (Q01892 whole entry): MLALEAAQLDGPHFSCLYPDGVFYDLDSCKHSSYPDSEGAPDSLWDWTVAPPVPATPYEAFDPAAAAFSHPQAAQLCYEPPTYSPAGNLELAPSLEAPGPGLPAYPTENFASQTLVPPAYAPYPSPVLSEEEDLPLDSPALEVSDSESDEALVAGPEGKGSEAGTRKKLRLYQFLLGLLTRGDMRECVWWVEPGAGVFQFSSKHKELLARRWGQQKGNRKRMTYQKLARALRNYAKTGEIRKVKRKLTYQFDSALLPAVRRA
# In short: as §1
# ELK3 = target: T6, ELK3 (Homo sapiens, UniProt P41970 1-407); details: protein: recombinant; tags: N-terminal GST; dsDNA, one strand shown
# T6 sequence: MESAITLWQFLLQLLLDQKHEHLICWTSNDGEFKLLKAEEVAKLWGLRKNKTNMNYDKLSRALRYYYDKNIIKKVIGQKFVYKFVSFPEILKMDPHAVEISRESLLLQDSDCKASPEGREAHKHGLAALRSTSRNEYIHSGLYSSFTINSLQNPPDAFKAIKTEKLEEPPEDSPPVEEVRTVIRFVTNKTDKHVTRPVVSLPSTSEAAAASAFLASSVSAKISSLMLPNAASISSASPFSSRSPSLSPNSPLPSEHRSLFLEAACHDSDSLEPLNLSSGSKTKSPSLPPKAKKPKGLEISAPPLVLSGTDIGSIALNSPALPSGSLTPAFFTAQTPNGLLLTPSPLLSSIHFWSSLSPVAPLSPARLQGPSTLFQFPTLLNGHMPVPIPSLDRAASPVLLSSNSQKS
# In short: as §1
# FEV = target: T7, FEV (Homo sapiens, UniProt Q99581 1-238); details: protein: recombinant; tags: N-terminal GST; dsDNA, one strand shown
# T7 sequence: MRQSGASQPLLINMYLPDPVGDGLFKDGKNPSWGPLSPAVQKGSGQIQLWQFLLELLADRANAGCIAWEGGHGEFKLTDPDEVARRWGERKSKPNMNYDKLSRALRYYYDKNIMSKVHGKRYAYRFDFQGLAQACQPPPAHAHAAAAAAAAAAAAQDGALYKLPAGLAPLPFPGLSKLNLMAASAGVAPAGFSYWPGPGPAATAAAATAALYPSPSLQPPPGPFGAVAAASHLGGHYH
# In short: as §1
# ETV5 = ETV5 (Homo sapiens, UniProt P41161 1-510); details: protein: recombinant; tags: N-terminal GST; dsDNA, one strand shown
# Sequence of ETV5 (P41161 whole entry): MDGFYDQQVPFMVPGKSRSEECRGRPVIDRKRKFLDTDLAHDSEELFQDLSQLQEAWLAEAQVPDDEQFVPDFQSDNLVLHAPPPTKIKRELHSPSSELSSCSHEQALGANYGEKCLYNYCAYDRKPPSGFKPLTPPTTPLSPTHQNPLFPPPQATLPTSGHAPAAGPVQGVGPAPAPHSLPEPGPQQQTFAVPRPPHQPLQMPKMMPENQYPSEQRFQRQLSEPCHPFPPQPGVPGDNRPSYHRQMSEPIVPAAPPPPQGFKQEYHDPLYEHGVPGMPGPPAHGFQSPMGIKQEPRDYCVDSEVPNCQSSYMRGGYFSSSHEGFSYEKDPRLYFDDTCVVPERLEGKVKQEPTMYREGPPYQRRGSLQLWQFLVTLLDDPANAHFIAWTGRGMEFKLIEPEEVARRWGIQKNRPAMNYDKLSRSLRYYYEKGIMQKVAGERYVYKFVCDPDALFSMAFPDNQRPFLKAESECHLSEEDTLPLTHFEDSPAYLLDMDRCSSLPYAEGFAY
# In short: as §1
# HSF1 = HSF1 (Homo sapiens, UniProt Q00613 1-529); details: protein: recombinant; tags: N-terminal GST; chain copies: 3; dsDNA, one strand shown
# Sequence of HSF1 (Q00613 whole entry): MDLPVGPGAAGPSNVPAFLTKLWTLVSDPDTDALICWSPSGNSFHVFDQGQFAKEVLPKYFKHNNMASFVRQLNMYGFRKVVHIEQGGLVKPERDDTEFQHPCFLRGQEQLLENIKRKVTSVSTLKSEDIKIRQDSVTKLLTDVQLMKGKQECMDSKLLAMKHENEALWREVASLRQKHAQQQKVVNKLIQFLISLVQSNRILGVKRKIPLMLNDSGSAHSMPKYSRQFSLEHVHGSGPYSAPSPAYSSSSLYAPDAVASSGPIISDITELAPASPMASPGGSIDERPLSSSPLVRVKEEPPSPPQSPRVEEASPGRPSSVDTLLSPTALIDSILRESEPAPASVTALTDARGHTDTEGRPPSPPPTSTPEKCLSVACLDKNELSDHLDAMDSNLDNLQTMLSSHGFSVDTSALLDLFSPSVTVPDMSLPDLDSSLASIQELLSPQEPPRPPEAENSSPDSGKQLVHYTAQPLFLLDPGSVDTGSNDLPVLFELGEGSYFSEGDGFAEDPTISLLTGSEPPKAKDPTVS
# In short: as §1
# SPIC = target: T8, SPIC (Homo sapiens, UniProt Q8N5J4 1-248); details: protein: recombinant; tags: N-terminal GST; dsDNA, one strand shown
# T8 sequence: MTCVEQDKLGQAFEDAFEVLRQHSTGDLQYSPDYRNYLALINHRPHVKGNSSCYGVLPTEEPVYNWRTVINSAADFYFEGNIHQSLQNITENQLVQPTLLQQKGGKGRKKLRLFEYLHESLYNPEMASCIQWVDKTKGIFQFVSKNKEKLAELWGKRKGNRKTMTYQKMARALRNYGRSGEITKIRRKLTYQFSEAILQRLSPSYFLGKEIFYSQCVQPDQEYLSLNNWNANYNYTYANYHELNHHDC
# In short: as §1
# ELF4 = ELF4 (Homo sapiens, UniProt Q99607 1-663); details: protein: recombinant; tags: N-terminal GST; dsDNA, one strand shown
# Sequence of ELF4 (Q99607 whole entry): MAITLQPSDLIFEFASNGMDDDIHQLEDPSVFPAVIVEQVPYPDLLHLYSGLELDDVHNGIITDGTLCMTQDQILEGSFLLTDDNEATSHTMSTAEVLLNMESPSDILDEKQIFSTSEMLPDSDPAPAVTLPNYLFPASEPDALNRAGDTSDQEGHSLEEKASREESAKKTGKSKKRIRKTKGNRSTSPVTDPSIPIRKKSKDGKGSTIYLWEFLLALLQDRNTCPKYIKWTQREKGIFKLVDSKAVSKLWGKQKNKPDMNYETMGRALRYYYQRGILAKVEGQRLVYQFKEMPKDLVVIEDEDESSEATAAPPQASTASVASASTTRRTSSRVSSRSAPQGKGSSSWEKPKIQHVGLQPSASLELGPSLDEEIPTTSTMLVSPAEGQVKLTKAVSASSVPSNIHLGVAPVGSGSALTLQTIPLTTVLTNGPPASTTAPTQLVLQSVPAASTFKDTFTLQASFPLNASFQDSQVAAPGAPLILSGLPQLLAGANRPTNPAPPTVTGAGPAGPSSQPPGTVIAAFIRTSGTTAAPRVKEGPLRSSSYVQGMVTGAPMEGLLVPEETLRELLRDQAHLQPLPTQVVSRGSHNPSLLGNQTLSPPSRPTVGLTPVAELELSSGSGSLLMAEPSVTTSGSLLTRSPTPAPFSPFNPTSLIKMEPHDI
# In short: as §1
# ELK4 = target: T9, ELK4 (Homo sapiens, UniProt P28324-2 1-405); details: protein: recombinant; tags: N-terminal GST; dsDNA, one strand shown
# T9 sequence: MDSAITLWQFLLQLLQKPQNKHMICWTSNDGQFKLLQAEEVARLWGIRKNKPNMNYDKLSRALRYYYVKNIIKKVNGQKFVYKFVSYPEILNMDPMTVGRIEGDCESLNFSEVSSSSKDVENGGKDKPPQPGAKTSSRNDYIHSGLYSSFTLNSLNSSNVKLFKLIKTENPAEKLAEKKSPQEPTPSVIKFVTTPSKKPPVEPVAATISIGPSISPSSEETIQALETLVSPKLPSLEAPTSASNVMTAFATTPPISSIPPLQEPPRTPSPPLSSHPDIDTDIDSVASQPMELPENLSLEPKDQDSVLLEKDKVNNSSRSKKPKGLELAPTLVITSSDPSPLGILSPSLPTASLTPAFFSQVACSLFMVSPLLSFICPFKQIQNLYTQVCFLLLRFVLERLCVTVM
# In short: as §1
# ETV2 = target: T10, ETV2 (Homo sapiens, UniProt O00321 1-342); details: protein: recombinant; tags: N-terminal GST; dsDNA, one strand shown
# T10 sequence: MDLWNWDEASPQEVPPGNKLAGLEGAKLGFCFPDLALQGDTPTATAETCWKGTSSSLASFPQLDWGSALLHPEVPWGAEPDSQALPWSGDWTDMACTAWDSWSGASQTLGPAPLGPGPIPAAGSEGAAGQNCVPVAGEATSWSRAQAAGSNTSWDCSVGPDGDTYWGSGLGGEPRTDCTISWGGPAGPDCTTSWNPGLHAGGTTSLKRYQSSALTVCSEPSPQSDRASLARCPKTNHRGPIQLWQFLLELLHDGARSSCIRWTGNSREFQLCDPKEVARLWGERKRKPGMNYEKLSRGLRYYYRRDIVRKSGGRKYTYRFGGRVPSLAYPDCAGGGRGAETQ
# In short: as §1
# ELF3 = target: T11, ELF3 (Homo sapiens, UniProt P78545 1-371); details: protein: recombinant; tags: N-terminal GST; dsDNA, one strand shown
# T11 sequence: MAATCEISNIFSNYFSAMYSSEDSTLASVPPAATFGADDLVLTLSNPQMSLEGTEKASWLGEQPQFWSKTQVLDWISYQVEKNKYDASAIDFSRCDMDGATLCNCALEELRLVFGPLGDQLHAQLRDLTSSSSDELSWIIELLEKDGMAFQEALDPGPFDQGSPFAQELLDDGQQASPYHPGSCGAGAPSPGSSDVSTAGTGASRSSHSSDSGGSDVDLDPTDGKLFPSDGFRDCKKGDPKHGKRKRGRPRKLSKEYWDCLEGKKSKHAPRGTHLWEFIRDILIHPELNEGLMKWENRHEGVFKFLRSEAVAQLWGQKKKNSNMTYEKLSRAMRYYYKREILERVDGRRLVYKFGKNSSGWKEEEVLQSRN
# In short: as §1
# CRX = CRX (Homo sapiens, UniProt O43186 1-299); details: protein: recombinant; tags: N-terminal GST; dsDNA, one strand shown
# Sequence of CRX (O43186 whole entry): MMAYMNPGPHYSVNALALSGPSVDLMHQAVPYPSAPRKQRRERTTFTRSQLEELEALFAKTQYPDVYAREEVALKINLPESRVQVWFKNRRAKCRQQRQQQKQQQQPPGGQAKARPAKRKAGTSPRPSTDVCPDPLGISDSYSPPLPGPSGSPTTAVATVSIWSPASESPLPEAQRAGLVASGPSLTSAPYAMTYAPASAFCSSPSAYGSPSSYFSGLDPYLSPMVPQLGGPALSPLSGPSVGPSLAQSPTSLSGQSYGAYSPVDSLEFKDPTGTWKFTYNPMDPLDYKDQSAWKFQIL
# In short: as §1
# ETV1 = ETV1 (Homo sapiens, UniProt P50549 1-477); details: protein: recombinant; tags: N-terminal GST; dsDNA, one strand shown
# Sequence of ETV1 (P50549 whole entry): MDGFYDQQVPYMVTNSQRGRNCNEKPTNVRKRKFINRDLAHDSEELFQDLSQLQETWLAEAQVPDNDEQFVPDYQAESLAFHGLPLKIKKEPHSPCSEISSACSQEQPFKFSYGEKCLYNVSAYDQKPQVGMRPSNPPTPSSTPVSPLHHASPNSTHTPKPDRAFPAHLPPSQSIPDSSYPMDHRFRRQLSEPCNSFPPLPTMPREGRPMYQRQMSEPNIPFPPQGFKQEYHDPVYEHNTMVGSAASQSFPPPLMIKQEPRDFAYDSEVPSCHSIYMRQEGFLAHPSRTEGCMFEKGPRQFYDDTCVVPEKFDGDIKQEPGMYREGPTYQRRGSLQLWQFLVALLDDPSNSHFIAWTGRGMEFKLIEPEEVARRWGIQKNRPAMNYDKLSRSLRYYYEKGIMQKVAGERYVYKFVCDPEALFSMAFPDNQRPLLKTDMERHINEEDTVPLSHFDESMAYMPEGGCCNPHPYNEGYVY
# In short: as §1
sequence,measurement,setting,value
CTTCCC,binding signal,FLI1,"2.11 fold enrichment (6-mer frequency, TF over GST control)"
same,binding signal,ELK1,"2.06 fold enrichment (6-mer frequency, TF over GST control)"
same,binding signal,GABPA,"2.07 fold enrichment (6-mer frequency, TF over GST control)"
same,binding signal,ERG,"2.19 fold enrichment (6-mer frequency, TF over GST control)"
same,binding signal,ELF1,"2.29 fold enrichment (6-mer frequency, TF over GST control)"
same,binding signal,EHF,"2.4 fold enrichment (6-mer frequency, TF over GST control)"
same,binding signal,SPI1,"3.35 fold enrichment (6-mer frequency, TF over GST control)"
same,binding signal,SPIB,"2.45 fold enrichment (6-mer frequency, TF over GST control)"
same,binding signal,ELK3,"2.08 fold enrichment (6-mer frequency, TF over GST control)"
same,binding signal,FEV,"1.91 fold enrichment (6-mer frequency, TF over GST control)"
same,binding signal,ETV5,"2.24 fold enrichment (6-mer frequency, TF over GST control)"
same,binding signal,HSF1,"1.55 fold enrichment (6-mer frequency, TF over GST control)"
same,binding signal,SPIC,"2.34 fold enrichment (6-mer frequency, TF over GST control)"
same,binding signal,ELF4,"1.95 fold enrichment (6-mer frequency, TF over GST control)"
same,binding signal,ELK4,"1.81 fold enrichment (6-mer frequency, TF over GST control)"
same,binding signal,ETV2,"2.4 fold enrichment (6-mer frequency, TF over GST control)"
same,binding signal,ELF3,"2.12 fold enrichment (6-mer frequency, TF over GST control)"
same,binding signal,CRX,"1.33 fold enrichment (6-mer frequency, TF over GST control)"
same,binding signal,ETV1,"2.01 fold enrichment (6-mer frequency, TF over GST control)"

# Source: publication PMC7862700, “An all-to-all approach to the identification of sequence-specific readers for epigenetic DNA modifications on cytosine”
